G9a block = blocks human histone lysine methyltransferase G9a; Q96KQ7; G9a H3K9 monomethylation, AlphaScreen, 2 h; Potency, µM (doses to about 102 µM), inactives show at the top dose activity, negative = inhibition, hits mostly inhibitors; actives 8.8% (n = 350,000); AID 504332; further: on the % scale 0 is the no-effect control and ±100 the full control effect; nearly all actives have a fitted effect of over 75% in size
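Compounds were preincubated with 20 nM G9a for 15 min, after which biotinylated H3K9 peptide (500 nM) and SAM (20 uM) started a 2 h room-temperature reaction. Monomethylated product was quantified by antibody-based AlphaScreen chemiluminescence.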
JMJD2A Tudor = JMJD2A Tudor domain (human) inhibition; O75164; actives 4.4% (n = 390,000); Potency, µM (highest dose often 114 µM), inactives show at the top dose activity change, negative = inhibition, most hits filed as inhibitors; AID 504339; AlphaScreen JMJD2A-Tudor / H3K4me3 peptide binding; further: on the % scale 0 is the no-effect control and ±100 the full control effect; nearly all actives have a fitted effect of over 50% in size
HP1b chromo inh = inhibitors of HP1-beta chromodomain binding to methylated histone tails. AID 540317. actives 0.56% (n = 390,000). AlphaScreen HP1-beta / biotin-H3K9me3 peptide binding. Potency, µM (series often up to 114 µM), for inactives: top-dose activity change, negative = inhibition, usual class: inhibitors. P83916; further: nearly all actives have a fitted effect of over 70% in size
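AlphaScreen: HP1-beta (50 nM) preformed 30 min with biotin-H3(1-18)K9me3 peptide (50 nM) in PBS pH 7.4, 0.01% Tween-20. Compound added for 30 min at RT, then streptavidin donor/nickel chelate acceptor beads (10 ug/mL) for 30 min.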
PLK1 PBD block = blocks phosphopeptide binding to human PLK1 polo-box domain; P53350; Plk1 PBD binding of FITC phosphopeptide, fluorescence polarization; Potency, µM, for inactives: max response, negative = inhibition, most hits filed as inhibitors; actives 2.8% (n = 360,000); AID 720504; further: series mostly up to about 57 µM; on the % scale 0 is the no-effect control and ±100 the full control effect; nearly all actives have a fitted effect of over 65% in size
BAZ2B inh = inhibitors of human BAZ2B bromodomain | Q9UIF8 | AlphaScreen BAZ2B-H3K14Ac peptide displacement | Potency, µM (doses to about 114 µM), for the others: top-dose activity change, negative = inhibition, most hits filed as inhibitors | actives 4.4% (n = 360,000) | AID 504333; further: on the % scale 0 is the no-effect control and ±100 the full control effect; nearly all actives have a fitted effect of over 60% in size
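AlphaScreen luminescence quantifies BAZ2B engagement of H3K14Ac peptide; the protein and biotinylated peptide are both at 50 nM final, buffer PBS pH 7.4 with 0.01% Tween-20, all steps at room temperature.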
Sfp inh = inhibitors of Bacillus subtilis Sfp phosphopantetheinyl transferase. Q9F4F7. Biochemical Sfp PPTase activity, qHTS. Potency, µM, without a hit: largest response in the series, negative = inhibition, actives largely listed as inhibitors. actives 3.5% (n = 310,000). AID 1490;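 further: the enzyme is Sfp with the accession as filed and its product quenches rhodamine fluorescence; 0% = enzyme reaction without inhibitor and -100% = no enzyme wells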
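Step 1, compound plus 15 nM Sfp-PPTase, 15 min, room temperature. Step 2, add rhodamine-CoA (5 uM) and BHQ-2-YbbR (12.5 uM). Step 3, read 525/598 nm fluorescence at 0 and 30 min.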
The depositor's hits bear a star; ? = inconclusive; / = no result shown; [ ] = remark or other dose. Most compounds without a hit are left out; they make up all but 12% or so of the library. The call rests on the fitted dose curve; in most records, active means well fitted curve in the direction sought with a large enough effect; inconclusive means small, poorly fitted or top-dose-only effect, or another doubt; inactive means no such curve, though single readings can be large; an effect the other way counts as inactive or inconclusive. Potency means the concentration at half of the fitted maximal effect.

SMILES	G9a block	JMJD2A Tudor	HP1b chromo inh	PLK1 PBD block	BAZ2B inh	Sfp inh
Cc1c(Cc2ccccc2)sc(NC(=O)Cc2ccccc2)c1C(N)=O	/	-31.3%	-51.8%	10.6µM*	/	/
C=CCn1c(-c2csc(-c3ccc(Cl)cc3)n2)n[nH]c1=S	?	-9.4%	36.8%	-12.1%	13.7%	0.5%
CCn1c(C2CCN(S(=O)(=O)c3ccc(OC)cc3)CC2)n[nH]c1=S	14.1µM*	6.31µM*	7.7%	-15.6%	-18.8%	17.8%
CCCCNC(=S)N1CCN(C)CC1	11.2µM*	11.2µM*	44.7µM*	-19.6%	39.8µM*	10µM*
Cc1cc(C)n(-c2nc(NCC3CCCO3)c3c4c(sc3n2)COC(C)(C)C4)n1 (stereo unspecified)	1.78µM*	-15.2%	33.6%	-13.2%	10.1%	-2.2%
CCCCNC(=O)[C@H]1C[C@H]1[C@@H](O)[C@H](CO)NC(=O)[C@H](Cc1ccccc1)NC(=O)OC(C)(C)C	20.9%	-5.7%	67.5%	-16.7%	-1.4%	15.0%
CCCc1cc(-n2ccnc2C)n2c(nc3ccccc32)c1C#N	/	1.4%	38.9%	-4.4%	/	/
CCOC(=O)c1ccc2c(c1)n(CC)c(/C=C/Nc1ccccc1)[n+]2CC	7.5%[0.501 µM]	-16.6%	41.4%	1.9%	-34.4%	-0.1%
NC(=S)NN=C(c1ccc(F)cc1)C1CC1	/	?	?	-4.7%	/	/
CC(=O)N1CCOc2cc(S(=O)(=O)NCc3ccccc3Cl)c(C)cc21	-26.3%[59 µM]	-16.1%	33.2%	/	-1.9%	/
Cc1cccc(/C=C/C(=O)c2ccc(NC3=NCCCS3)cc2)c1	?	44.7µM*	-16.4%	-14.6%	?	-14.3%
C=CCN=c1scc(-c2ccccc2)n1/N=C/c1ccccn1	?	44.7µM*	28.2µM*	-9.1%	28.2µM*	-28.7%
COC(=O)c1c(-c2cccs2)csc1NC(=O)COc1c(C)ccc(C)c1C	1.41µM*	79.4µM*	?	/	?	/
Cc1nnc(NC(=O)C2CCN(S(=O)(=O)c3ccc(F)c(F)c3)CC2)o1	/	50.1µM*	28.6%	-5.3%	/	/
O=C(Nc1nc2ccccc2s1)c1cnccn1	3.55µM*	-33.0%	26.3%	-5.1%	6.8%	-25.3%
CC(C)(C)c1ccc(OCC(=O)OCCNC(=O)c2cccnc2)cc1	50.1µM*	-22.5%	35.7%	0.9%	4.8%	6.6%
COC(=O)/C=C1\S/C(=N/NC(=O)c2ccccc2)NC1=O	?	-18.9%	32.6%	-2.7%	?	-4.8%
CCCOc1ccc(C2Nc3cccc4cccc(c34)N2)cc1	39.8µM*	39.8µM*	?	-5.6%	?	2.7%
CCNc1nc(NCC)nc(N(C#N)C(C)C)n1	11.9%	-11.4%	-3.0%	-1.1%	0.2%	10.3%
C=CCOc1cccc(C2C(C(=O)c3cc4ccccc4o3)=C(O)C(=O)N2c2cc(C)on2)c1 (stereo unspecified)	39.8µM*	?	-3.4%[57 µM]	?	-29.1%	15.4%
Clc1ccc(CN2CCC(c3ccccc3)CC2)cc1	12.5%	-2.8%	26.9%	-6.0%	-0.1%	15.3%
Cc1ccc(/C=N/N2CCN(Cc3ccccc3)CC2)s1	39.9%[0.501 µM]	50.1µM*	?	-1.6%	7.08µM*	-2.6%
COc1ccc(CNCc2ccccc2C(F)(F)F)cc1	8.91µM*	28.2µM*	?	-8.2%	79.4µM*	-22.0%
CCCCCCn1c(=O)[nH]c2nc3cc(N)ccc3nc2c1=O	39.8µM*	12.0%	58.6%	?	1.0%	?
CS/C(N)=N/N=C/c1c(O)ccc2ccccc12	11.2µM*	-16.9%[11.4 µM]	60.6%	-13.9%	-17.9%	1.7%
SMILES	G9a block	JMJD2A Tudor	HP1b chromo inh	PLK1 PBD block	BAZ2B inh	Sfp inh
O=C(O)/C=C/C(=O)Nc1ccc(Cc2ccc(NC(=O)/C=C/C(=O)O)cc2)cc1	44.7µM*	-9.7%	19.9%	?	-29.5%	-8.7%
O=S(=O)(c1ccc2c(c1)OCCO2)N1CCN(S(=O)(=O)c2ccc(Cl)cc2F)CC1	/	-8.2%	/	/	/	/
CCNc1c(NC(=O)c2cc(OCC)c(OCC)c(OCC)c2)c(=O)oc2ccccc12	-4.9%[59 µM]	1.7%	20.8%	/	-11.3%	/
O=Cc1ccc(O)cc1O	-1.4%[12.7 µM]	-9.5%	4.3%	-4.6%	-0.1%	9.0%
CCCCN(C)C(=O)C1CCN(Cc2cccc(OCc3ccccc3)c2)CC1	12.6µM*	39.8µM*	-7.5%	-6.6%	?	-20.7%
CCOC(=O)C1=C(C)N(c2ccc(C)cc2)C(=O)/C1=C\c1ccc(O)c(OC)c1	/	8.91µM*	?	-10.8%	44.7µM*	44.7µM*
Cc1ccc(Sc2c(C)nn(C(=O)COc3ccccc3)c2C)cc1	69.4%[59 µM]	124.2%	96.1%	/	108.3%	/
COc1ccc(OCc2nn3c(Cn4cnc5ccccc54)nnc3s2)cc1	5.62µM*	-33.3%	?	15µM*	4.3%	25.1µM*
NC(=O)CSc1nccn1Cc1ccccc1	-25.0%	2.2%	18.1%	-5.8%	-1.6%	7.2%
Brc1ccc(-c2csc(/N=C/N3CCOCC3)n2)cc1	50.1µM*	-19.0%	2.5%	-2.7%	-38.8%	6.1%
O=[N+]([O-])c1cccc(C2Nc3cccc4cccc(c34)N2)c1	15.8µM*	50.1µM*	?	-21.6%	35.5µM*	44.7µM*
CCOC(=O)C1=C(COC(=O)COc2cc(C)ccc2C)NC(=O)NC1C (stereo unspecified)	12.2%[0.501 µM]	-6.8%	21.0%	-0.8%	-0.9%	/
CCOc1ccc2nc3sc(C(=O)N4CCOCC4)c(N)c3cc2c1	?	-15.5%	10.7%	-9.1%	-37.2%	31.6µM*
O=C1c2ccccc2NC(c2ccco2)N1NS(=O)(=O)c1ccccc1 (stereo unspecified)	-24.5%	-2.8%	42.9%	-9.5%	-0.3%	20.7%
CC(C)(CNC(=O)c1ccc(S(=O)(=O)Nc2ccc(Cl)cc2)cc1)N1CCOCC1	21.4%[2.33 µM]	-13.4%	32.0%	-4.4%	-0.8%	/
O=c1cc(O)c2c(=O)n(-c3ccccc3)c3c(c2o1)CCCCCC3	9.5%[59 µM]	?	5.5%	-1.0%	50.1µM*	5.5%
COc1cc(/C=C2\C(=O)N(CCC#N)N=C2C)ccc1OCC(=O)Nc1ccccc1	22.0%[59 µM]	-6.4%	29.9%	1.34µM*	1.8%	7.2%
CC(=O)C1=C(O)C(=O)N(c2ccccn2)C1c1ccc(Cl)cc1 (stereo unspecified)	-14.1%	-2.7%	11.2%	-7.5%	9.9%	13.1%
COc1ccc([N+](=O)[O-])cc1NC(=O)CC(c1ccccc1)c1ccccc1	3.8%[59 µM]	-11.5%	25.4%	-11.5%	5.8%	2.7%
